High-throughput results (PubChem BioAssay)
Hits are enriched below; roughly 11% of the tested compounds scored in any of these assays.
HPGD block: qHTS Assay for Inhibitors of HPGD (15-Hydroxyprostaglandin Dehydrogenase); 15-hydroxyprostaglandin dehydrogenase [NAD(+)] (Homo sapiens), P15428; purified HPGD, NADH fluorescence kinetic, PGE2 substrate; Potency, µM, for the others: top-dose activity change, negative = inhibition, hits mostly inhibitors; 4.3% of 150,000 active; AID 894, 2007; also: potency is read from the fitted curve at half-maximal effect
Target sequence (P15428 whole entry, looked up): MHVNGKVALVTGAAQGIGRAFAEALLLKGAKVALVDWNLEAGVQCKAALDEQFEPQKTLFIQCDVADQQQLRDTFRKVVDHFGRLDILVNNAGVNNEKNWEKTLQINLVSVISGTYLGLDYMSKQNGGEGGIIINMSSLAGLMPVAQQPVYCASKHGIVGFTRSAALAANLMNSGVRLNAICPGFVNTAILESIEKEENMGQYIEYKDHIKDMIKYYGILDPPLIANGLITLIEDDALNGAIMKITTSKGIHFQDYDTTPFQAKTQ
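NADH formation kinetics: reaction with 30 uM PGE2 and 1 mM NAD+ (final), 20 nM enzyme, Tris-HCl pH 8 with Tween 20, after 15 min compound preincubation at room temperature. Fluorescence change, last versus first of five reads.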
KDM4E inh: qHTS Assay for Inhibitors of Human Jumonji Domain Containing 2E (JMJD2E) | JMJD2E catalytic domain, FDH-coupled NADH fluorescence (FDH is formaldehyde dehydrogenase) | Potency, µM (top dose mostly 57.1 µM), inactives show at the highest dose activity change, negative = inhibition, hits mostly inhibitors | 1.6% of 230,000 active | AID 2147, 2009;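 also: potency is read from the fitted curve at half-maximal effect; 0% = wells with enzyme and -100% = buffer wells without enzyme; nearly all actives have a fitted effect of over 50% in size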
Target sequence (B2RXH2 1-337 limits assumed): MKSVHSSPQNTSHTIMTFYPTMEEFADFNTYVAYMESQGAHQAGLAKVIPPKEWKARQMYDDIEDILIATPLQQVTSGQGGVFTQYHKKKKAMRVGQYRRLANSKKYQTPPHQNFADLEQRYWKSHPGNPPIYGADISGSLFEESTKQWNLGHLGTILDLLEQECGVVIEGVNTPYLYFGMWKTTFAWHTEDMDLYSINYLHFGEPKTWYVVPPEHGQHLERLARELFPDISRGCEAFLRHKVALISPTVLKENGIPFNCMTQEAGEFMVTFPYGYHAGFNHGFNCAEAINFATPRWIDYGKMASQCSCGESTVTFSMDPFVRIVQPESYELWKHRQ
ALDH1A1 block: qHTS Assay for Inhibitors of Aldehyde Dehydrogenase 1 (ALDH1A1). Aldehyde dehydrogenase 1A1 (Homo sapiens), P00352. Purified ALDH1A1, NADH fluorescence, propionaldehyde substrate. Potency, µM (top dose mostly 75.3 µM), for inactives: top-dose activity, negative = inhibition, usual class: inhibitors. 7.3% of 220,000 active. AID 1030, 2008;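 also: potency is read from the fitted curve at half-maximal effect; plate controls were no enzyme wells and a reference inhibitor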
PNC inhibitor: High Content Assay for Compounds that inhibit the Assembly of the Perinucleolar Compartment. AID 2417, 2010. PC3M PTB-GFP, PNC prevalence imaging, 16 h; stronger effect = lower value. activity change (PNC), negative = inhibition, % at 10 µM. 3.1% of 140,000 active;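 active = readout at or below -70, meaning at least 70% loss of cells showing the perinucleolar compartment, a nuclear body marking cancer cells; inconclusive = readout between -30 and a set limit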;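 also: plate controls were DMSO wells for no effect and camptothecin positive control wells for full effect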
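Read-out is percentage of cells bearing a perinucleolar compartment, from automated 20x imaging of fixed, Hoechst-stained PC3M PTB-GFP cells. Cells were seeded 4 h, then exposed 16 h to compound (23 nl of library stock) in duplicate plates.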
* hit, by the source's call; ? = inconclusive; / = no result given; ! = a repeat was not active; [ ] = remark or other dose. Unless noted, calls follow the shape of the dose curve; as a rule, active = well fitted inhibition curve with a large enough effect (not every such curve was filed as active); inconclusive = small, poorly fitted or top-dose-only effect, or another doubt; inactive = no such curve, though single readings can be large or run the other way. Unless noted, % is scaled to controls: 0 for no effect and ±100 for the full control effect.

SMILES | HPGD block | KDM4E inh | ALDH1A1 block | PNC inhibitor
COc1ccc(CN2C=C3C(=O)C(C)(OC(=O)CCc4ccccc4)C(=O)C=C3C=C2c2ccc(C#N)cc2)cc1 (centres undefined) | -10% | ? | 3.5µM* | /
Cn1cc(/C=N/n2cnc3scc(-c4ccccc4)c3c2=O)c2ccccc21 | -30% | ? | ? | -113*
c1ccc2[nH]c(CN3CCOCC3)nc2c1 | ? | 2% | -3% | 10
O=C(c1ccc(CNc2c(N3CCOCC3)c(=O)c2=O)cc1)N1CC=C(c2ccccc2)CC1 | 25µM* | -7% | -6% | -18
CCc1ccc(C2C(C#N)=C(N)SC(N)=C2C#N)s1 | 28µM* | ? | ? | 13
COc1ccc(-c2noc(CN(C(=O)c3cccs3)C(C)C)n2)cc1 | -24% | -5% | 2% | ?
COc1ccccc1-n1cnc2cc(C(=O)NCc3ccco3)ccc21 | 13µM* | -5% | ? | 3
CCC(=O)O | -12% | / | 2% | /
CC1S/C(=N/N=C/c2ccco2)N(Cc2ccccc2)C1=O (centres undefined) | / | ? | 10µM* | /
CS(=O)(=O)Nc1cccc(-c2ccc3ncnc(N4CCNCC4)c3c2)c1 | / | / | -3% | /
Cc1cc(C)c(C)c(OC(=O)c2sc(Cl)nc2C)c1 | -8% | -6% | 5% | 30
CCc1ccc(C(=O)COC(=O)c2cccnc2Cl)cc1 | / | 3% | -6% | /
CCN1/C(=C/c2ccc3cc(C)ccc3[n+]2CC)Sc2ccccc21 | -9% | -4% | -11% | -93*
CCCn1c(SCC(=O)N2c3ccc(F)cc3CCC2C)nnc1-c1ccccn1 (centres undefined) | -10% | 6% | ? | -119*
CC(C)Cn1c(-c2ccc(Br)o2)n[nH]c1=S | -19% | ? | 10µM* | -24
C#CCOCCCC(=O)O | -14% | / | -4%[13.5 µM] | /
COC(=O)c1c(NC(=O)COC(=O)Cn2cnc3ccccc32)sc2c1CCCC2 | -20% | -3% | 14µM* | -29
CC(C)Cc1nc(NCCN2CCOCC2)c(C#N)c2c1COC(C)(C)C2 | -3% | ? | -1% | ?
CN(C)S(=O)(=O)c1cccc(NC(=O)CCNC(=O)c2ccccc2Cl)c1 | ? | 4% | -5% | -19
CC[n+]1c(/C=C2/C=C(C)CC(C)C2)sc2ccccc21 (centres undefined) | / | 22µM* | ? | /
Cc1ccc(-n2c(O)c(C=Nc3ccccc3-c3n[nH]c(=S)[nH]c3=O)c3ccccc3c2=O)c(C)c1 | / | ? | 18µM* | /
COC(=O)[C@@H]1C[C@@H]2CC[C@@H](O)C[C@@H]2N1CC1CCCCC1 | -15% | -20% | ? | /
Cc1ccc(S(=O)(=O)N(C)C)cc1NC(=O)CCc1ccccc1 | / | 6% | 4.5µM* | /
Cc1nc(NC(=O)c2ccccc2[N+](=O)[O-])sc1C(=O)N(C)C | 22µM* | -4% | 4% | 15
Fc1ccccc1OCCSc1nnnn1-c1ccccc1 | 16µM* | 0% | 1.9µM* | ?
SMILES | HPGD block | KDM4E inh | ALDH1A1 block | PNC inhibitor
CCCCc1nc(NCCN2CCOCC2)c(C#N)c2c1COC(C)(C)C2 | -18% | ? | 11µM* | -9
COc1ccc(OC)c(NC(=O)CSc2ccccc2)c1 | -3% | 5% | -7% | -18
CC1C(=O)CCC2[C@]1(C)CCC1[C@]2(C)CC[C@@]2(C)C3CC(C)(C)CC[C@]3(C)CC[C@@]12C (some centres undefined) | -1% | 5% | 3% | /
CC(C)CNc1nc2ncnc(N)c2[nH]1 | -5% | / | -10%[13.5 µM] | /
CC(C)OCCCNc1ncc2c(n1)CC(c1ccc(N(C)C)cc1)CC2=O (centres undefined) | -17% | -7% | 8.9µM* | 24
CCC(=O)Nn1cnc2c(c1=O)C1(CCCCC1)Cc1ccccc1-2 | -1% | 9% | ? | -106*
CC(NC(=O)c1ccccc1NC(=O)c1ccccc1)C(=O)N1CCOCC1 (centres undefined) | 0% | -4% | -13% | -97*
O=C(O)CC1S/C(=N/N=C/c2ccc(-c3ccc(Cl)cc3[N+](=O)[O-])o2)NC1=O (centres undefined) | 8.9µM* | ? | 22µM* | -28
C(=N\c1nccs1)/c1c[nH]c2ccccc12 | -9% | 2% | 13µM* | 11
O=C(NNc1cc(Cl)cc(Cl)c1)C1CCC1 | / | -1% | -1% | /
O=c1cc(-c2cccc(F)c2)[nH]c2cc(F)ccc12 | -9% | / | 18%[120 µM] | /
COc1ccc(O)c(C(=O)c2cc(C#N)c(=O)n(CC3CCCO3)c2)c1 (centres undefined) | -28% | -18% | 25µM* | -4
CC1=C(/C=C/C(C)=C/C=C/C(C)=C/C(=O)Nc2ccc(O)cc2)C(C)(C)CCC1 | -9% | 20µM*! | 20µM*! | /
Cc1[nH]c(=S)sc1Cc1ccc(Cl)c(Cl)c1 | 16µM* | 4% | 25µM* | -4
O=C(COC(=O)c1ccccc1NC(=O)c1ccccc1)c1ccc([N+](=O)[O-])cc1 | -13% | 8% | 8.9µM* | 3
CC(=O)n1cc([C@H]2C=C(C(=O)NCc3ccccc3)O[C@@H](OCCCCO)C2)c2ccccc21 | / | ? | -7% | /
CC(=O)OCC(=O)Nc1ccc(C(C)=O)cc1 | -7% | 0% | ? | 1
Cc1ccc(/C=C/C(=O)Nc2nccs2)o1 | 25µM* | -27% | ? | -18
O=C(Nc1ccccc1C(=O)O)c1cncc(Br)c1 | -26% | -3% | 14µM* | 17
CCN(C(=O)CN1CCOCC1)c1c(N)n(Cc2ccccc2)c(=O)[nH]c1=O | / | -4% | 14% | /
CCc1ccc(C(=O)Nc2ccc(OC)c(S(=O)(=O)N3CCOCC3)c2)cc1 | / | 6% | ? | /
C=C(C)[C@@H]1CC=C(CN2CCC(CCOC)(C(=O)OCC)CC2)CC1 | / | -8% | -1% | /
NC(=O)Cn1c(=O)n(CCC(=O)NCCSCc2ccccc2)c(=O)c2ccccc21 | / | -16% | 0% | /
Cc1nc(-c2ccccc2)sc1C1(C)CC(c2ccc(C#N)cc2)=NO1 (centres undefined) | / | 2% | / | /
O=C(COc1ccc(S(=O)(=O)Nc2ccccc2)cc1)NCc1ccncc1 | / | -7% | ? | /
SMILES | HPGD block | KDM4E inh | ALDH1A1 block | PNC inhibitor
CCSc1nnc(-c2cc(Br)ccc2N=Cc2c(C)[nH]n(-c3ccccc3)c2=O)c(=O)[nH]1 | / | -1% | ? | /
CCCNS(=O)(=O)c1ccc(OC)c(Cl)c1Cl | -13% | 0% | -11% | ?
C=CCn1c(=S)[nH]c2ccccc2c1=O | -1% | 5% | -1% | -24
CC(C)Cn1c2c(c(O)c(C(=O)Nc3nccs3)c1=O)CCCC2 | -5% | ? | 14µM* | 15
CCOC(=O)CSc1nc2c(c(=O)[nH]c(=O)n2C)n1C/C=C(/C)Cl | 20µM* | 2% | 18µM* | 17
Cn1c(N)c(C(=O)COC(=O)Cn2cc(C(F)(F)F)ccc2=O)c(=O)n(C)c1=O | 16µM* | 5% | 7% | ?
CCOC(=O)c1ccc(N2CCOCC2)c(NC(=O)c2c(-c3ccccc3)noc2C)c1 | / | 7% | ? | /
COc1cc(C)c(CC/C(C)=C/C=C/C(C)=O)c(C)c1C | -18% | -9% | ? | /
O=C1CC(Sc2ncccn2)C(=O)N1c1ccccc1C(F)(F)F (centres undefined) | -12% | -2% | 20µM* | 26
